Screening results (PubChem BioAssay)
ADAM17 inh – ADAM17 inhibition, QFRET primary screen; recombinant ADAM17, EDANS/DABCYL FRET peptide cleavage; inhibition, % at 6.95 µM; 370,000 compounds, 0.83% hits;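 active = inhibition above the mean of compounds lying between control limits plus 3 SD, set per campaign, cut at about 8.5% in these data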;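 also: 0% = DMSO-only wells as the low control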
ADAM10 inh – inhibits human ADAM10; recombinant ADAM10, EDANS/DABCYL FRET peptide cleavage, 3 h; inhibition, % at 7 µM; 370,000 compounds, 0.62% hits;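 active = inhibition above a per-campaign cutoff equal to the mean of compounds falling between control-based bounds plus 3 SD, cut at about 20% in these data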;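 also: 0% = DMSO wells while the 100% control is not disclosed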
Target sequence (O14672 214-748 limits assumed): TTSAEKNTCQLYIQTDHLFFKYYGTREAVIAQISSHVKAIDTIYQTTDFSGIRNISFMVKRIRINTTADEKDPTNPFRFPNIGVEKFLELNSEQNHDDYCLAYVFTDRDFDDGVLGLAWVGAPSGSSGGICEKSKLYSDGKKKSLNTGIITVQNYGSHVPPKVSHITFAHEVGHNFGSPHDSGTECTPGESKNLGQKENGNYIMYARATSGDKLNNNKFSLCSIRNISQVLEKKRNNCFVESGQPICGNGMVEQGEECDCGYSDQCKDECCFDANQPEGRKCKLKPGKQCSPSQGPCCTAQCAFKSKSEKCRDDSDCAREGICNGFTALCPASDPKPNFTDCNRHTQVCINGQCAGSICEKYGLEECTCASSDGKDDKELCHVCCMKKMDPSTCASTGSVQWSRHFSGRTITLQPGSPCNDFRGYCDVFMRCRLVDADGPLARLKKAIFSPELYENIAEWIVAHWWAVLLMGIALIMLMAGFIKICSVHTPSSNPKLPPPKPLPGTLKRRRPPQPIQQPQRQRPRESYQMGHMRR
GRIN3A LBD mod – NR3A (human) ligand-binding domain modulation; AID 1259313; Tm shift relative to glycine control, % at 25 µM; NR3A LBD differential scanning fluorimetry, Tm shift; 0% = protein alone, 100% = glycine-bound protein; 340,000 compounds, 2.5% hits;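 active = melting temperature shift of at least 10% of the positive control shift, at one fixed dose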
KLK7 zymogen act – activates the human kallikrein-7 zymogen. P49862. purified proKLK7, EDANS-DABCYL substrate fluorescence; 100% is mature enzyme control, 0% vehicle. 370,000 compounds, 0.9% hits. activation, % at 7 µM;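 active = activation above the mean of all tested compounds plus 3 SD, computed per campaign excluding outliers beyond control limits, cut at about 13% in these data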
FAS-TE inh – blocks the thioesterase domain of human fatty acid synthase. recombinant FAS-TE, OMFH fluorogenic substrate, fluorescence endpoint. 360,000 compounds, 0.67% hits. AID 602261. inhibition, % at 15 µM. P49327;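 active = compounds whose normalised, plate-corrected inhibition of enzyme fluorescence in the single-dose primary screen is 50% or more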;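 also: 0% = DMSO with enzyme and 100% = substrate without enzyme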
ADAM10 counter – inhibits human ADAM10 in ADAM17 exosite counter-screen. recombinant ADAM10, EDANS/DABCYL FRET peptide cleavage, 3 h. AID 743256. inhibition, % at 6.95 µM. 2,900 compounds, 47% hits. shares compounds with ADAM17 inh;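 active = mean inhibition over the triplicate runs exceeds the activity threshold set in the earlier primary screen, cut at about 20% in these data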;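 also: 0% = DMSO wells and 100% = marimastat wells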
ADAM17 confirm – confirmation of inhibitors of human ADAM17; shares compounds with ADAM17 inh; recombinant ADAM17, EDANS/DABCYL QFRET peptide cleavage; inhibition, % at 6.95 µM; 2,900 compounds, 65% hits; AID 743257;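 active = mean inhibition across replicates above the hit cutoff set in the primary screen, cut at about 8.5% in these data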;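 also: 0% = DMSO wells and 100% = marimastat wells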
* = called active by the depositor; i = inactive; . = no result shown. Sampled rows, rich in hits. Any-hit rate of the full collection: about 4.6%.

SMILES	ADAM17 inh	ADAM10 inh	GRIN3A LBD mod	KLK7 zymogen act	FAS-TE inh	ADAM10 counter	ADAM17 confirm
COc1ccc(C2C(C#N)=C(N)OC3=C2C(=O)CC(C)(C)C3)c([N+](=O)[O-])c1OC (stereo not given)	-4	-33	4	0	-2	.	.
Cc1ccc2[nH]c3c(N4CCOCC4)ncnc3c2c1	-283	i	0	2	-4	.	.
O[C@@H](Cc1ccccc1)[C@@H](/C=C/c1ccccc1)N(Cc1ccccc1)Cc1ccccc1	-3	-1	.	0	.	.	.
Cc1[nH]n(-c2ccccc2)c(=O)c1/C=N/NC(=O)c1cccc([N+](=O)[O-])c1	-2	-5	-2	-1	30	.	.
CN(c1cccc(NC(=O)CN(c2cccc(Cl)c2)S(=O)(=O)c2ccc(Cl)cc2)c1)S(C)(=O)=O	11*	18	4	0	16	31*	16*
Cc1ccc(Sc2ccc(/C=C3/C(=O)NN(c4ccccc4)C3=O)o2)cc1	8.8*	20	0	0	-5	15	7
Cc1nc2c(cnn2-c2ccccc2)c(=O)n1/N=C/c1ccccc1	0	10	3	0	17	.	.
CC[C@H]1OC(=O)[C@H](C)[C@@H](O[C@H]2C[C@@](C)(OC)[C@@H](O)[C@H](C)O2)C(C)[C@@H](O[C@@H]2O[C@H](C)C[C@H](N(C)C)[C@H]2O)[C@](C)(O)C[C@@H](C)CN(C)[C@H](C)[C@@H](O)[C@]1(C)O (stereo not given in full)	0	-10	.	0	.	.	.
C[C@H]1[C@@H](OC(=O)Nc2cc(Cl)ccc2Cl)CC[C@@]23CCCN2C(=O)CCC[C@@H]13	2	12	.	.	.	.	.
C[C@H](O)[C@@H]1CN2CCc3c([nH]c4ccccc34)[C@@H]2C[C@@H]1N(C)C(=O)Nc1ccccc1	-21	-75	.	3	-6	.	.
O=C(N/N=C/c1ccc[nH]1)c1ccccc1[N+](=O)[O-]	-4	-5	-5	-1	-3	.	.
Cc1c(C)c2c(OCC(=O)NCC(C)C)cc3c(c2oc1=O)CCC(C)(C)O3	-101	-292	0	-8	3	.	.
CC(=O)N1c2ccc(C)cc2Sc2c1ccc1ccccc21	12*	18	-6	1	25	16	9.0*
CCc1cc(-c2n[nH]c(C)c2-c2ccccc2Cl)c(O)cc1OC	8.7*	17	13*	-1	-16	32*	16*
CC(C)(C)NC(=O)C(c1ccc(O)cc1)N(C(=O)Cn1nnc(-c2ccc(F)cc2)n1)c1ccccc1F (stereo not given)	9.9*	16	-29	0	17	39*	18*
O=C(O)c1cc(O)c2c(c1)[C@H]([C@H]1c3cc(C(=O)O)cc(O)c3C(=O)c3c(O[C@@H]4O[C@H](CO)[C@@H](O)[C@H](O)[C@H]4O)cccc31)c1cccc(OC3O[C@H](CO)[C@@H](O)[C@H](O)[C@H]3O)c1C2=O (stereo not given in full)	16*	-255	26*	0	3	-367	9.7*
COc1ccc(C2Oc3ccccc3C3=C2C(c2cccs2)n2ncnc2N3)cc1 (stereo not given)	9.6*	10	-5	0	40	-7	9.3*
CCOc1ccccc1NC(=O)c1ccc(OCC)c([N+](=O)[O-])c1	-2	-1	0	0	-1	.	.
CC(NC(C)c1ccccc1Cl)C(=O)Nc1cccc(S(=O)(=O)N2CCCCC2)c1 (stereo not given)	11*	3	-8	1	20	16	10*
O=S(=O)(NCCC(c1ccc(F)cc1)c1ccco1)c1ccccc1 (stereo not given)	13*	15	-13	0	34	18	11*
C=CCCC(=O)N1CCCC(Cc2cccc(Cl)c2)(C(=O)OCC)C1 (stereo not given)	9.1*	10	-1	0	5	-6	0
Oc1c(C(c2ccccn2)N2CCC(Cc3ccccc3)CC2)cc(Cl)c2cccnc12 (stereo not given)	32*	12	-3	0	.	23*	39*
O=C(Nc1cccnc1)c1ccccc1O	-3	-14	-1	0	-4	.	.
Cc1ccc(C)c(S(=O)(=O)N2CCN(C(C(=O)Nc3ccc(F)cc3)c3ccccc3)CC2)c1 (stereo not given)	-1	2	-25	0	25	.	.
O=C(O)CCC(=O)c1c[nH]c2ccccc12	8.9*	1	-1	-1	-12	9	20*
SMILES	ADAM17 inh	ADAM10 inh	GRIN3A LBD mod	KLK7 zymogen act	FAS-TE inh	ADAM10 counter	ADAM17 confirm
Cn1cc(C2(c3c[nH]c4ccccc34)CCN(C(=O)OC(C)(C)C)CC2)c2ccccc21	11*	10	.	-1	.	3	7
COc1ccc(CCC(=O)Nc2cc(Cl)ccc2N2CCN(C)CC2)cc1	-4	9	2	0	.	.	.
O=c1oc2ccc(NS(=O)(=O)c3cccc4cccnc34)cc2s1	12*	4	-3	0	18	6	7
OC(c1ccc(-c2ccccc2)cc1)c1ncc(-c2ccc(F)cc2)[nH]1 (stereo not given)	11*	19	.	1	15	23*	12*
CCOc1ccc(-n2c(SCC(=O)Nc3ccccc3-c3ccccc3)nnc2-c2cccs2)cc1	6	16	.	0	.	.	.
CC(=O)Nc1cccc(NC(=O)c2cccc(S(=O)(=O)N3CCN(Cc4ccccc4)CC3)c2)c1	20*	19	-7	0	2	15	12*
O=C(CCCSCCCC(=O)NN=Cc1ccccc1)NN=Cc1ccccc1	-3	-12	2	0	2	.	.
Cc1cccc(C)c1NC(=O)C1=C(O)c2ccccc2N(C)S1(=O)=O	-4	-1	2	0	-4	.	.
Cc1ccc(NC(=S)N/N=C/c2ccc([N+](=O)[O-])s2)cc1	11*	-3	23*	0	1	33*	19*
CCNC(=S)N/N=C/c1cn(Cc2ccccc2F)c2ccccc12	9.1*	12	-1	-3	11	18	20*
CC(=O)c1cc(-c2cccc(CO)c2)c(=O)n2c1CCC2	-11	-16	.	1	.	.	.
O=C(Cc1ccccc1)NC1CCCc2c1cnn2-c1ccc(F)cc1F (stereo not given)	-2	-6	.	.	.	.	.
C[C@]12CCC(=O)C=C1CC[C@@H]1[C@@H]2[C@@H](O)C[C@@]2(C)[C@H]1CC[C@]2(O)C(=O)COC(=O)CCC(=O)O	8.8*	3	1	0	-7	4	3
CCOC(=O)[C@@]12CCCC3=C1N(CCC3)C(=O)[C@H]2CC(=O)N1CCN(C(=O)c2ccco2)CC1	1	-2	.	0	.	.	.
CC(=O)Nc1cnc(-c2cccc(C(=O)N3CCOCC3)c2)cn1	-19	-74	.	0	-10	.	.
COc1ccccc1OCCNC(=O)CN1C(=O)NC2(CCCC2)C1=O	9.3*	-1	0	0	-4	8	8
COc1cccc(N2CCN(CC(=O)N(C)Cc3ccccc3Cl)CC2)c1	0	-7	.	0	.	.	.
